# Sampled rows, rich in hits. Any-hit rate of the full collection: about 3.2%.
# PrPC surface inh – inhibitors of human cell surface prion protein PrPC; P04156; hit rate 0.43% among 370,000; inhibition, % at 13.8 µM; TR-FRET read-out; in the data active means inhibition above about 24%; further: 0% = median of the test wells and 100% = reference compound wells
# Yp Topo-I inh – blocks Yersinia pestis topoisomerase I activity; Y. pestis Topo-I cleavage product accumulation, plate reader; activity, % at 10 µM; hit rate 0.064% among 360,000; AID 504884; in the data active means activity above about 50%, passing the limit was not always enough
# TcdB inh – blocks C. difficile toxin B glycohydrolase activity; hit rate 0.24% among 350,000; AID 652162; TcdB glycohydrolase enzymatic assay, plate reader; inhibition, % at 9.99 µM; in the data active means inhibition above about 10%
# Mtb FBA inh – inhibits M. tuberculosis FBA enzyme; inhibition, % at 1 µM; hit rate 2.3% among 360,000; purified M. tuberculosis FBA, fluorescence read-out; AID 588726; P9WQA3; in the data active means inhibition above about 27%;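 further: 0% = vehicle and 100% = reference inhibitor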
# GDH-TPI inh – counter-screen for M. tuberculosis FBA inhibitors: GDH-TPI coupled enzymes | GDH-TPI coupled enzyme counterscreen, NADH absorbance | inhibition, % at 4.8 µM | hit rate 1.2% among 360,000 | AID 588335; in the data active means inhibition above about 30%;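 further: 0% = DMSO wells and 100% = wells lacking the enzyme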
# Numbers without * were called inactive; x = no result given; + = active, no number.
SMILES,PrPC surface inh,Yp Topo-I inh,TcdB inh,Mtb FBA inh,GDH-TPI inh
COc1ccc(CN(C)C[C@H]2Oc3c(NC(=O)C4CCOCC4)cccc3C(=O)N([C@@H](C)CO)C[C@@H]2C)cc1,x,x,-1.8,x,x
CC(/C=C/c1ccco1)=N/NC(=O)c1ccccc1Cl,-5.6,-3.5,x,-0.9,32.3*
CN(C)c1ccc(/C=N\Nc2ccccn2)cc1,-2.6,-8.7,0.9,2.4,75.7*
N#C/C(=C(/O)CSc1n[nH]c(N)n1)c1nc2ccccc2[nH]1,0.6,-2.2,0.6,3.7,31.6*
O=C(O)C1CCC(CN(Cc2cccc(Br)c2)C(=S)Nc2ccccc2F)CC1 (stereo unspecified),-5.8,8.6,11.5*,0.7,0.3
O=C(C[C@H]1C[C@@H]2c3cc(NC(=O)c4ccc5c(c4)OCO5)ccc3O[C@@H]2[C@@H](CO)O1)NCc1cccc(F)c1,x,x,19.6*,x,x
Cc1ccc(C=NNC(=O)c2cc(-c3cccnc3)nc3ccccc23)o1,5.0,1.5,-0.3,-0.3,34.4*
C/C(CCc1ccccc1)=N\NC(=O)C1C2CCCCC21 (stereo unspecified),1.6,-1.3,10.8*,-0.8,-7.9
CC(C)NC(=O)N(C)C[C@@H]1Oc2cc(C#C[C@@H](C)O)ccc2S(=O)(=O)N([C@H](C)CO)C[C@@H]1C,x,x,-1.7,x,x
COc1ccc(C[C@H]2CCn3cc(nn3)COC[C@H](C(C)C)NC2=O)cc1,x,x,-0.8,x,x
CCCCOc1ccc(/C=N/NC(=S)Nc2cc(C)ccc2C)cc1,-6.6,11.2,x,2.4,40.2*
COc1ccc(-c2cc(C(=O)NCCCN3CCCC3=O)c3ccccc3n2)cc1,-8.2,-9.8,0.2,68.7*,15.8
CN(C)C(=O)C[C@H]1C=C[C@@H](NC(=O)NC2CCCCC2)[C@H](CO)O1,x,x,-1.1,x,x
O=C1O[C@@H](c2ccccc2)[C@@H](c2ccccc2)N2[C@@H](c3ccc(O)cc3)[C@]3(C(=O)Nc4ccc(C#CC5(O)CCCCCC5)cc43)[C@@H](C(=O)N3CCCCCCC3)[C@H]12,x,x,-16.4,x,x
C[C@@H]1CN([C@H](C)CO)C(=O)c2cc(-c3cccc(C#N)c3)cnc2O[C@H]1CN(C)Cc1ccncc1,x,x,-1.1,x,x
CS(=O)(=O)Nc1ccc2c(c1)[C@H]1C[C@H](CC(=O)NC3CCCCC3)O[C@@H](CO)[C@H]1O2,x,x,0.1,x,x
COc1ccc(C2CC(c3ccccc3)=NN2C(=S)Nc2ccccc2)cc1 (stereo unspecified),-9.1,3.0,0.0,-1.4,34.1*
Cn1cnc2c(N/N=C/c3cccs3)ncnc21,2.8,-0.6,0.3,-1.8,39.1*
C[C@H]1CN([C@@H](C)CO)C(=O)c2ccccc2-c2ccccc2CO[C@H]1CN(C)S(=O)(=O)c1ccsc1,x,x,0.1,x,x
C[C@@H]1CN([C@H](C)CO)C(=O)c2cc(NC(=O)Cc3cn(C)c4ccccc34)ccc2O[C@@H]1CN(C)CC1CC1,x,x,0.0,x,x
COc1ccc2oc(C(=O)OCC(=O)N3CCN(c4ccccc4)CC3)c(C)c2c1,-7.5,9.6,0.3,5.0,-10.0
CCOc1ccc(/C=C/C(=O)N(CC)CC(=O)Nc2ccc3c(c2)OCCO3)cc1OC,-14.4,3.8,-3.2,5.5,7.2
O=C(O)c1ccc(/C=N\Nc2ccccn2)cc1,-2.2,-4.7,-0.8,-3.0,54.1*
COc1ccc(-c2cc(=O)oc3cc(OCc4nn[nH]n4)ccc23)cc1,-12.8,9.4,x,1.7,36.2*
Cc1cc(OCc2nn[nH]n2)c2c3c(c(=O)oc2c1)CCC3,1.0,4.3,x,+,-3.2
SMILES,PrPC surface inh,Yp Topo-I inh,TcdB inh,Mtb FBA inh,GDH-TPI inh
CC(=O)Oc1ccc(/C=N/NC2=NS(=O)(=O)c3ccccc32)cc1,2.1,1.0,-0.2,-0.7,34.9*
Cc1noc(C)c1NC(=O)N[C@@H]1C=C[C@H](CC(=O)NCCCN(C)C)O[C@H]1CO,x,x,-1.6,x,x
CCc1cc(=O)oc2cc(OC(=O)CN3C(=O)NC4(CCCC4)C3=O)ccc12,3.2,2.6,1.5,+,18.9
CCOc1ccc(-c2c(C(=O)N/N=C/c3ccco3)nnn2-c2nonc2N)cc1,-10.0,-7.4,1.9,1.7,42.7*
Cc1cc(-c2n[nH]c(=S)n2/N=C/C=C/c2ccco2)n[nH]1,-5.7,-3.8,3.0,0.9,9.0
CNC[C@H]1OCCCC[C@H](C)Oc2ccc(NS(=O)(=O)c3ccc(OC)cc3)cc2C(=O)N([C@@H](C)CO)C[C@H]1C,x,x,0.5,x,x
C[C@H](CO)N1C[C@H](C)[C@H](CN(C)C(=O)CCCN(C)C)OCCCC[C@H](C)Oc2ccc(NC(=O)Nc3cccc4ccccc34)cc2C1=O,x,x,0.9,x,x
O=C(NCC[C@@H]1CC[C@@H](NS(=O)(=O)c2ccc(F)cc2)[C@H](CO)O1)Nc1ccc(Cl)cc1,x,x,-1.3,x,x
O=C(c1cnc2ccc(Cl)cc2c1Cl)N1CCOCC1,4.2,0.9,-1.0,-1.8,-4.1
CO[C@@H]1CN(C)C(=O)c2ccc(NC(=O)CC(F)(F)F)cc2OC[C@H](C)N(C(=O)c2ccccc2F)C[C@H]1C,x,x,0.6,x,x
C/C=C(\C)c1nnc(NC(=O)c2ccco2)s1,1.3,3.0,x,-1.9,33.2*
C#CCN(C[C@@H](CC(C)C)NC(=O)OC(C)(C)C)S(=O)(=O)c1ccc(Br)cc1F,3.2,53.2*,0.9,1.4,5.2
CCCc1cn(CC[C@@H]2CC[C@@H](NC(=O)C3CCCCC3)[C@H](CO)O2)nn1,x,x,-1.0,x,x
CCC(=O)Nc1ccc2c(c1)C(=O)N(C)[C@@H]1CC[C@@H](CC(=O)NCCCN(C)C)O[C@@H]1CO2,x,x,-2.6,x,x
Cc1ccc(NCCN(C)C)c2c(=O)c3cc(O)ccc3sc12,-18.5,-46.0,21.3*,-6.1,13.3
COc1cccc(CNC(=S)Nc2ccc3c(c2)c(=O)n(C)n3C)c1,-9.2,-3.3,1.1,26.2,14.6
COc1ccc(/C=C(\C#N)C(=O)NCc2ccccc2)cc1,1.6,-2.4,-0.3,-2.3,40.0*
CO[C@@H](CN(C)S(=O)(=O)c1cccc(Cl)c1)[C@H](C)CN([C@@H](C)CO)S(=O)(=O)c1cccc(Cl)c1,x,x,-14.2,x,x
CC1C=NC(S(=O)(=O)N2CC[C@@H]3[C@H](CO)N(C)c4ccc(-c5ccccc5F)cc4[C@@H]32)=N1 (stereo partly specified),x,x,-0.4,x,x
COc1ccc(C#Cc2c(-c3ccccc3)n(-c3ccccc3)c3ccc(CO)cc23)cc1,13.3,-3.5,0.9,113.1*,32.6*
O=C(Nc1ccccc1)c1cc(C2CCCCN2S(=O)(=O)c2cccs2)on1 (stereo unspecified),22.2,22.6,0.8,0.8,-0.9
Cn1cc(/C=N/NC(=O)c2ccccc2O)c2ccccc21,4.5,-8.2,1.0,2.1,58.7*
CC(=O)Oc1cccc2c1C(=O)c1c(OC(C)=O)cc(C(=O)O)cc1C2=O,-27.6,7.7,3.3,-6.6,11.9
Cc1noc(C)c1NC(=O)Nc1cccc2c1O[C@@H](CN(C)CC1CC1)[C@H](C)CN([C@H](C)CO)C2=O,x,x,0.1,x,x
CCOCCC(=O)Nc1ccc2c(c1)c(=O)n(C)n2Cc1cccc(C(F)(F)F)c1,-4.6,-4.9,2.1,176.9*,9.8
CC1CN(Cc2cc(=O)oc3cc(O)c(Cl)cc23)CC(C)O1 (stereo unspecified),4.0,3.0,0.1,+,0.8
O=C1NC(=S)SC1=C1CCCCCC1,-3.5,8.5,1.4,-1.1,33.2*
C[C@H]1CN([C@@H](C)CO)C(=O)CCCn2cc(nn2)CO[C@H]1CN(C)C(=O)Nc1ccc(-c2cccs2)cc1,x,x,0.7,x,x
COc1cccc(C(=O)C2CCCN(Cc3ccc(F)cc3)C2)c1 (stereo unspecified),-9.0,22.2,12.7*,0.1,4.3
